For one test, the system named is Klebsiella pneumoniae. The conditions noted are these: Concentration 32 ug.mL-1;; ASSAY_TEST Inhibition of Bacterial Growth; detection method Absorption (OD600); MEDIA CAMHB; plate type 384well; NBS; CORNING #3640; time 18 hr.
For another test, the system named is Candida albicans. The conditions noted are these: Concentration 32 ug.mL-1; ASSAY_TEST Inhibition of Fungal Growth; detection method Absorption (OD530).
In a further test the test system is Cryptococcus neoformans. The conditions noted are these: Concentration 32 ug.mL-1; ASSAY_TEST Inhibition of Fungal Growth; detection method Resazurin; Absorption (OD600-OD570); plate type 384well; NBS; CORNING #3640.

Results with a measured potency or affinity are listed apart.

`COc1ccc(CN(c2ccc(C(C)C)cc2)S(=O)(=O)c2cccn3cnnc23)cc1`: the Inhibition in the test with Klebsiella pneumoniae is recorded as 7.8%; with Candida albicans it was 1.9%; in the test on Cryptococcus neoformans it was -7.62%.

For the molecule `CCc1ccccc1NC(=O)Cn1nc2c(Sc3ccc(C)cc3C)nccn2c1=O`, the Inhibition is 5.69% with Klebsiella pneumoniae, 0.47% in the test on Candida albicans and -23.87% in the test with Cryptococcus neoformans.

Regarding `COc1ccc(C(=O)CSc2nnc3c(=O)n(-c4ccc(F)c(F)c4)ccn23)cc1OC`, the values for the Inhibition in the test on Klebsiella pneumoniae, in the test on Candida albicans and with Cryptococcus neoformans were 11.04%, 3.34% and -3.67%, respectively.

For the molecule `O=C(Cn1nc2c(Sc3cccc(F)c3)nccn2c1=O)Nc1ccc(Br)cc1`, the figures for the Inhibition in the test on Klebsiella pneumoniae, with Candida albicans and in the test with Cryptococcus neoformans were 4.85%, 1.59% and -3.57%, respectively.

As for `COc1ccc(NC(=O)Cn2nc3c(Sc4ccccc4)nc4ccccc4n3c2=O)cc1Cl`, the Inhibition in the test on Klebsiella pneumoniae was 5.63%; with Candida albicans, 1.75%; in the test on Cryptococcus neoformans, -17.25%.

With `CSc1cccc(NC(=O)Cn2nc3ccc(SC4CCCCC4)nn3c2=O)c1`, the Inhibition with Klebsiella pneumoniae is 4.23%; with Candida albicans, 0.23%; in the test with Cryptococcus neoformans, -8.34%.

Regarding `COc1ccc(OC)c(NC(=O)Cn2nc3ccc(-c4ccc(Cl)cc4)nn3c2=O)c1`, the Inhibition in the test on Klebsiella pneumoniae is 15.39%; in the test with Candida albicans it was 0.24%; in the test with Cryptococcus neoformans, -17.15%.

`O=c1c2sccc2n2c(SCc3cccc(C(F)(F)F)c3)nnc2n1Cc1ccc(F)cc1`: the Inhibition is reported as 10.74% with Klebsiella pneumoniae, 2.55% with Candida albicans and -25.66% with Cryptococcus neoformans.

Regarding `O=C(CSc1nnc2c(=O)n(-c3ccc(F)cc3)ccn12)NCC1CCCO1` (stereo not given), the figures for the Inhibition in the test with Klebsiella pneumoniae, in the test on Candida albicans and in the test on Cryptococcus neoformans were 7.61%, 4.29% and -18.42%, respectively.

With `COc1ccc(-c2cc3c4nnc(SCC(=O)NCc5ccccc5)n4ccn3n2)cc1`, the Inhibition with Klebsiella pneumoniae was -10.83%; in the test with Candida albicans, 19.83%; in the test with Cryptococcus neoformans, -19.87%.

Take `CCOc1ccc(NC(=O)Cn2nc3ccc(Sc4cccc(F)c4)nn3c2=O)cc1`: the Inhibition is 0.85% with Klebsiella pneumoniae, 6.64% in the test on Candida albicans and -8.03% with Cryptococcus neoformans.

As to `COc1cccc(-n2ccn3c(SCC(=O)c4c[nH]c5ccc(OC)cc45)nnc3c2=O)c1`, the results for the Inhibition in the test with Klebsiella pneumoniae, in the test on Candida albicans and in the test with Cryptococcus neoformans were 12.06%, 5.77% and -34.12%, respectively.

Turning to `Cc1ccc(NC(=O)Cn2nc3c4cc(-c5ccc(Cl)cc5)nn4ccn3c2=O)cc1F`, the results for the Inhibition in the test on Klebsiella pneumoniae, with Candida albicans and in the test on Cryptococcus neoformans were 4.91%, -0.67% and -19.64%, respectively.

For `COc1ccccc1CNC(=O)Cn1nc2c(N3CCCCCC3)nccn2c1=O`, the Inhibition in the test on Klebsiella pneumoniae is 8.05%; with Candida albicans, 3.98%; with Cryptococcus neoformans, -7.24%.

Consider `COc1ccc(NC(=O)Cn2c(=O)c3nnc(C(C)C)n3c3ccccc32)cc1Cl`, for which the Inhibition is on record as 7.18% in the test on Klebsiella pneumoniae, 3.46% in the test with Candida albicans and -13.11% in the test with Cryptococcus neoformans.

In the case of `Cc1ccc(CNC(=O)Cn2nc3c(N4CCN(c5ccccc5C)CC4)nccn3c2=O)cc1`, the Inhibition in the test with Klebsiella pneumoniae was 0.81%; with Candida albicans, 26.17%; with Cryptococcus neoformans it was -8.71%.

In the case of `CC(C)c1nnc2c(SCC(=O)Nc3ccc(Br)cc3)nc3ccccc3n12`, the Inhibition was 6.82% in the test with Klebsiella pneumoniae, 0.48% in the test with Candida albicans and 0.69% with Cryptococcus neoformans.

Regarding `O=S(=O)(c1ccc2nncn2c1)N(Cc1cc(F)cc(F)c1)c1cc(F)cc(F)c1`, the Inhibition was -2.94% in the test with Klebsiella pneumoniae, 0.05% with Candida albicans and -3.18% in the test on Cryptococcus neoformans.

For the molecule `Cc1nnc2c(S(=O)(=O)N(Cc3ccccc3)c3ccc(C(C)C)cc3)cccn12`, the Inhibition in the test on Klebsiella pneumoniae is given as 8.51%; in the test with Candida albicans, -1.81%; in the test on Cryptococcus neoformans, -8.23%.

For `O=c1n(Cc2cccc(C(F)(F)F)c2)nc2c(S(=O)(=O)N3CCCCC3)cccn12`, the Inhibition in the test with Klebsiella pneumoniae is recorded as 6.48%; in the test on Candida albicans, 1.28%; in the test with Cryptococcus neoformans it was -8.66%.

For the molecule `Cc1cccc(C)c1NC(=O)Cn1nc2c(Sc3cccc(F)c3)nccn2c1=O`, the Inhibition in the test with Klebsiella pneumoniae is 4.53%; in the test with Candida albicans, -1.35%; with Cryptococcus neoformans it was -4.17%.

Take `CCN(CCCNC(=O)CCc1nnc2ccc(-c3ccc(C)c(C)c3)nn12)c1ccccc1`: the Inhibition was 13.51% with Klebsiella pneumoniae, 13.02% in the test on Candida albicans and -7.8% in the test with Cryptococcus neoformans.

On to `COc1ccc(-c2cc3c4nnc(SCC(=O)Nc5cc(F)ccc5C)n4ccn3n2)cc1`, for which the Inhibition is listed as -19.37% with Klebsiella pneumoniae, 1.81% in the test on Candida albicans and -16.34% in the test with Cryptococcus neoformans.

For the molecule `Cc1nnc2c(SCC(=O)N3CCN(c4ccccc4F)CC3)nc3ccccc3n12`, the Inhibition in the test with Klebsiella pneumoniae is 10.03%; with Candida albicans it was 8.32%; in the test on Cryptococcus neoformans, -3.27%.

With `CCOc1ccc(-n2ccn3c(SCC(=O)c4cccc(Cl)c4)nnc3c2=O)cc1`, the figures for the Inhibition in the test on Klebsiella pneumoniae, in the test with Candida albicans and in the test with Cryptococcus neoformans were 10.21%, 2.76% and -7.79%, respectively.

Regarding `CSc1cccc(NC(=O)Cn2nc3c(SCc4ccc(Cl)cc4)nccn3c2=O)c1`, the figures for the Inhibition with Klebsiella pneumoniae, with Candida albicans and with Cryptococcus neoformans were 7.71%, 19.01% and -40.36%, respectively.

Regarding `COc1ccc(CN(c2cc(C)cc(C)c2)S(=O)(=O)c2cccn3c(C)nnc23)cc1`, the Inhibition in the test with Klebsiella pneumoniae is on record as -1.14%; in the test with Candida albicans it was 2.31%; in the test on Cryptococcus neoformans, -5.62%.

For the molecule `Cc1ccc(-c2ccc3nn(CC(=O)Nc4ccc(Cl)cc4)c(=O)n3n2)cc1C`, the Inhibition with Klebsiella pneumoniae is reported as 17.23%; with Candida albicans, 0.13%; in the test with Cryptococcus neoformans, -13.82%.

For `O=C(Cn1nc2nc(Nc3ccc(F)cc3)ccn2c1=O)N1CCCC1`, the Inhibition with Klebsiella pneumoniae is 10.98%; with Candida albicans, 0.53%; with Cryptococcus neoformans it was -8.71%.

As to `CC1CCCN(c2nccn3c(=O)n(CC(=O)Nc4ccc(F)cc4F)nc23)C1` (stereo not given), the Inhibition with Klebsiella pneumoniae is on record as -1.65%; in the test with Candida albicans, 1.98%; with Cryptococcus neoformans it was -8.2%.
